From PubChem BioAssay (EPA / NIEHS)
Activity calls are given as the source filed them. The calls were made as follows: active = hit-call score of the fitted dose curve at least 0.9, where 1 is the maximum; inactive = score below 0.9.

Assays:
Conditions in all cases: mRNA level, 48 h; actives raise or lower the signal
[1] = read-out: Lipoprotein lipase (LPL), LPL (gene 4023); assay: LTEA_HepaRG_LPL: Life Technologies and Expression Analysis (LTEA) Assay for Lipoprotein lipase (LPL) using HepaRG (AID 2283515)
In short: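 Differentiated human HepaRG cells in serum-free induction medium were exposed in duplicate for 48 h to eight half-log concentrations (top 100 uM) in 0.5% DMSO. LPL mRNA was quantified by TaqMan qRT-PCR, normalized to ACTB, GAPDH and POLR2A.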

[2] = read-out: MicroRNA 122 (MIR122), gene 406906; assay: LTEA_HepaRG_MIR122: Life Technologies and Expression Analysis (LTEA) Assay for MicroRNA 122 (MIR122) using HepaRG (AID 2283516); also: the transcript read is the microRNA miR-122
In short: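 HepaRG plated 48 h, switched to serum-free induction medium, then treated in duplicate for 48 h (100 uM top, half-log steps, 0.5% DMSO vehicle). RNA isolated, qRT-PCR performed, concentration-response fitted both directions relative to DMSO.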

[3] = read-out: matrix metalloproteinase-10 (MMP10), MMP10 (gene 4319); assay: LTEA_HepaRG_MMP10: Life Technologies and Expression Analysis (LTEA) Assay for matrix metalloproteinase-10 (MMP10) using HepaRG (AID 2283517)
In short: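 HepaRG, collagen I, ~100,000 cells/well; serum-free induction medium; 48 h exposure, duplicate, 8-pt half-log to 100 uM, 0.5% DMSO. Readout: TaqMan qRT-PCR, normalized to ACTB/GAPDH/POLR2A; bidirectional fit vs DMSO.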

[4] = read-out: MYC, MYC (gene 4609); assay: LTEA_HepaRG_MYC: Life Technologies and Expression Analysis (LTEA) Assay for MYC using HepaRG (AID 2283518)
In short: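 Differentiated HepaRG cells exposed 48 h in serum-free induction medium to 8 concentrations (top 100 uM, half-log steps; 0.5% DMSO), duplicate. MYC mRNA measured by Fluidigm qRT-PCR, normalized to ACTB, GAPDH, POLR2A; bidirectional fit versus DMSO.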

[5] = read-out: matrix metalloproteinase-3 (MMP3), MMP3 (gene 4314); assay: LTEA_HepaRG_MMP3: Life Technologies and Expression Analysis (LTEA) Assay for matrix metalloproteinase-3 (MMP3) using HepaRG (AID 2283519)
In short: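 Differentiated human HepaRG cells, plated 48 h on collagen I, were exposed in duplicate for 48 h in serum-free induction medium to eight half-log concentrations up to 100 uM in 0.5% DMSO. MMP3 mRNA was quantified by TaqMan qRT-PCR, normalised to ACTB, GAPDH and POLR2A.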

[6] = read-out: Paternally Expressed 10 (PEG10), PEG10 (gene 23089); assay: LTEA_HepaRG_PEG10: Life Technologies and Expression Analysis (LTEA) Assay for Paternally Expressed 10 (PEG10) using HepaRG (AID 2283520)
In short: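 HepaRG, 48 h post-plating → serum-free induction medium → 48 h chemical exposure (duplicate, 8-pt, max 100 uM, half-log, 0.5% DMSO) → lysis in RLT → TaqMan qRT-PCR for PEG10, ACTB/GAPDH/POLR2A normalisation.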

[7] = read-out: Protein phosphatase 2A (PPP2R4), PTPA (gene 5524); assay: LTEA_HepaRG_PPP2R4: Life Technologies and Expression Analysis (LTEA) Assay for Protein phosphatase 2A (PPP2R4) using HepaRG (AID 2283522)
In short: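 Readout is PPP2R4 transcript level by microfluidic qRT-PCR after 48 h chemical treatment of human HepaRG liver cells. Concentrations spanned 100 uM downward in half-log steps; gain or loss of signal was fitted relative to DMSO.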

[8] = read-out: Phosphatase and tensin (PTEN), PTEN (gene 5728); assay: LTEA_HepaRG_PTEN: Life Technologies and Expression Analysis (LTEA) Assay for Phosphatase and tensin (PTEN) using HepaRG (AID 2283523)
In short: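 Differentiated human HepaRG cells, plated 48 h then switched to serum-free induction medium, were exposed in duplicate for 48 h to eight half-log concentrations up to 100 uM in 0.5% DMSO. PTEN mRNA measured by TaqMan qRT-PCR, normalized to ACTB/GAPDH/POLR2A, bidirectional fit versus DMSO.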

[9] = read-out: solute carrier (SLC22A1), SLC22A1 (gene 6580); assay: LTEA_HepaRG_SLC22A1: Life Technologies and Expression Analysis (LTEA) Assay for solute carrier (SLC22A1) using HepaRG (AID 2283524)
In short: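 Human HepaRG cells were plated 48 h, switched to serum-free induction medium, then exposed in duplicate for 48 h to 8-point half-log series from 100 uM in 0.5% DMSO. SLC22A1 mRNA measured by qRT-PCR, normalized to ACTB/GAPDH/POLR2A, fitted bidirectionally versus DMSO.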

[10] = read-out: Pyruvate Dehydrogenase Kinase 4 (PDK4), PDK4 (gene 5166); assay: LTEA_HepaRG_PDK4: Life Technologies and Expression Analysis (LTEA) Assay for Pyruvate Dehydrogenase Kinase 4 (PDK4) using HepaRG (AID 2283525)
In short: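 Differentiated human HepaRG cells, pre-cultured 48 h, were exposed in duplicate for 48 h in serum-free induction medium to eight half-log concentrations up to 100 uM in 0.5% DMSO. PDK4 mRNA was quantified by qRT-PCR, normalized to ACTB, GAPDH and POLR2A, bidirectional fitting versus DMSO.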

[11] = read-out: NAD(P)H dehydrogenase [quinone] 1 (NQO1), NQO1 (gene 1728); assay: LTEA_HepaRG_NQO1: Life Technologies and Expression Analysis (LTEA) Assay for NAD(P)H dehydrogenase [quinone] 1 (NQO1) using HepaRG (AID 2283526)
In short: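 HepaRG, 48 h post-plating → serum-free induction medium → test chemical 48 h (duplicate, 100 uM top, half-log x8, 0.5% DMSO) → RNA isolation → qRT-PCR, ACTB/GAPDH/POLR2A normalization; bidirectional curve fit vs DMSO baseline.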

[12] = read-out: Nuclear factor erythroid 2-related factor 2 (Homo sapiens) (UniProt Q16236); assay: LTEA_HepaRG_NFE2L2: Life Technologies and Expression Analysis (LTEA) Assay for Nuclear factor erythroid 2-related factor 2 (NFE2L2) Transcription Factor using HepaRG (AID 2283527);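 also: TaqMan qRT-PCR transcript level normalised to ACTB GAPDH and POLR2A housekeeping genes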
In short: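 Differentiated human HepaRG cells in serum-free induction medium were exposed for 48 h to eight concentrations (top 100 uM, half-log dilutions, 0.5% DMSO), in duplicate. NFE2L2 mRNA was quantified by TaqMan qRT-PCR, normalized to ACTB, GAPDH and POLR2A, with bidirectional fitting versus DMSO.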

[13] = read-out: succinate dehydrogenase complex iron sulfur subunit B (SDHB), SDHB (gene 6390); assay: LTEA_HepaRG_SDHB: Life Technologies and Expression Analysis (LTEA) Assay for succinate dehydrogenase complex iron sulfur subunit B (SDHB) using HepaRG (AID 2283528)
In short: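 HepaRG cells (~100,000/well, plated 48 h) exposed in duplicate for 48 h in serum-free induction medium to 8-point half-log series from 100 uM in 0.5% DMSO; mRNA by qRT-PCR normalised to ACTB, GAPDH, POLR2A; bidirectional fit versus DMSO.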

[14] = read-out: Signal transducer and activator of transcription 3 (Homo sapiens) (UniProt P40763); assay: LTEA_HepaRG_STAT3: Life Technologies and Expression Analysis (LTEA) Assay for Signal transducer and activator of transcription (STAT3) using HepaRG (AID 2283529)
In short: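 Differentiated human HepaRG cells in serum-free induction medium were exposed in duplicate for 48 h to eight half-log concentrations up to 100 uM in 0.5% DMSO. STAT3 mRNA was quantified by TaqMan qRT-PCR, normalized to ACTB, GAPDH and POLR2A, and fitted bidirectionally against DMSO.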

[15] = read-out: solute carrier (SLCO1B1), SLCO1B1 (gene 10599); assay: LTEA_HepaRG_SLCO1B1: Life Technologies and Expression Analysis (LTEA) Assay for solute carrier (SLCO1B1) using HepaRG (AID 2283530)
In short: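 Differentiated human HepaRG cells were exposed for 48 h in serum-free induction medium to eight half-log concentrations, top 100 uM, in 0.5% DMSO. SLCO1B1 mRNA was measured by qRT-PCR, normalized to ACTB, GAPDH and POLR2A, and fitted bidirectionally against DMSO.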

[16] = read-out: Transforming Growth Factor (TGFA), TGFA (gene 7039); assay: LTEA_HepaRG_TGFA: Life Technologies and Expression Analysis (LTEA) Assay for Transforming Growth Factor (TGFA) using HepaRG (AID 2283532)
In short: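 Differentiated human HepaRG cells, plated 48 h then switched to serum-free induction medium, were exposed in duplicate for 48 h to 8-point half-log series from 100 uM in 0.5% DMSO. TGFA mRNA measured by qRT-PCR, normalized to ACTB/GAPDH/POLR2A, bidirectional fit versus DMSO.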

[17] = read-out: Transforming Growth Factor (TGFB1), TGFB1 (gene 7040); assay: LTEA_HepaRG_TGFB1: Life Technologies and Expression Analysis (LTEA) Assay for Transforming Growth Factor (TGFB1) Transporter using HepaRG (AID 2283533)
In short: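 Differentiated HepaRG cells exposed 48 hr in serum-free induction medium to eight half-log concentrations up to 100 uM (0.5% DMSO), duplicate; TGFB1 mRNA by TaqMan qRT-PCR normalised to ACTB, GAPDH, POLR2A; bidirectional fit against DMSO.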

[18] = read-out: TIMP1, TIMP1 (gene 7076); assay: LTEA_HepaRG_TIMP1: Life Technologies and Expression Analysis (LTEA) Assay for TIMP1 using HepaRG (AID 2283534)
In short: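 Differentiated HepaRG cells exposed 48 h in serum-free induction medium, duplicates, eight half-log concentrations from 100 uM in 0.5% DMSO. TIMP1 mRNA by qRT-PCR normalized to ACTB, GAPDH, POLR2A; bidirectional fitting against DMSO.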

[19] = read-out: Nuclear factor NF-kappa-B p105 subunit (Homo sapiens) (UniProt P19838); assay: LTEA_HepaRG_NFKB1: Life Technologies and Expression Analysis (LTEA) Assay for Nuclear Factor Kappa B Subunit 1 (NFKB1) using HepaRG (AID 2283521)
In short: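 Differentiated human HepaRG cells in serum-free induction medium with 0.5% DMSO were exposed for 48 h to eight half-log concentrations, top 100 uM, in duplicate. NFKB1 mRNA measured by Fluidigm TaqMan qRT-PCR, normalised to ACTB, GAPDH and POLR2A; bidirectional fit versus DMSO.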

[20] = read-out: sulfotransferase 2A1 (SULT2A1), SULT2A1 (gene 6822); assay: LTEA_HepaRG_SULT2A1: Life Technologies and Expression Analysis (LTEA) Assay for sulfotransferase 2A1 (SULT2A1) using HepaRG (AID 2283531)
In short: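 HepaRG human liver cells, 48 h exposure in serum-free induction medium to 8 half-log concentrations topping at 100 µM (0.5% DMSO), duplicate wells. SULT2A1 mRNA measured by TaqMan qRT-PCR, normalized to ACTB/GAPDH/POLR2A; bidirectional fit against DMSO.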

Measured: AC50

Sequence of Nuclear factor NF-kappa-B p105 subunit (Homo sapiens) (P19838 whole entry, looked up): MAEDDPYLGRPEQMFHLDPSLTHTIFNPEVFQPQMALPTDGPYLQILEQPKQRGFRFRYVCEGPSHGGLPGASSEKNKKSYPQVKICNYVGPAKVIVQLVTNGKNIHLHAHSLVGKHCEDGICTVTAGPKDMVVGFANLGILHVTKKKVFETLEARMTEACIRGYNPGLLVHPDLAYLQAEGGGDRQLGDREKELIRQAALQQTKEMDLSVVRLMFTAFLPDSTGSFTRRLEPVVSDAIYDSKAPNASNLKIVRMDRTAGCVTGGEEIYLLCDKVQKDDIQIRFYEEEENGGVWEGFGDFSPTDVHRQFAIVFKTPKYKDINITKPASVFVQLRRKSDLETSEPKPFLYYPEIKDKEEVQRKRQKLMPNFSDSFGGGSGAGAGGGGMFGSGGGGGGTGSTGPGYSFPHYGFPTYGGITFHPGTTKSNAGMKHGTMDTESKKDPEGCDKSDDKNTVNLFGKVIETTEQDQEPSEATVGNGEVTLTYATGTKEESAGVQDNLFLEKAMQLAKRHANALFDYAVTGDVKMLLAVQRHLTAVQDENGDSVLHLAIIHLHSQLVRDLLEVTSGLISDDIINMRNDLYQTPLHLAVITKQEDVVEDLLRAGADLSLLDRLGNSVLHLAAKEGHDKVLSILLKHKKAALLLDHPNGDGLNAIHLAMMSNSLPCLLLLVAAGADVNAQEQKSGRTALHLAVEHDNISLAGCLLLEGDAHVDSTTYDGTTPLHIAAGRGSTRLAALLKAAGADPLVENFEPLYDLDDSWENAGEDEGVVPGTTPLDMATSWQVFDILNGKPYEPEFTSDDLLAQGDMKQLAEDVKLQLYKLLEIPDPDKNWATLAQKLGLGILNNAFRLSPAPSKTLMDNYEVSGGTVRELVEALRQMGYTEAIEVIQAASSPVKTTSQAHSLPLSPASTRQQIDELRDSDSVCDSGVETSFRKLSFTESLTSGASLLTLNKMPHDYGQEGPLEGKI
Sequence of Nuclear factor erythroid 2-related factor 2 (Homo sapiens) (Q16236 whole entry, looked up): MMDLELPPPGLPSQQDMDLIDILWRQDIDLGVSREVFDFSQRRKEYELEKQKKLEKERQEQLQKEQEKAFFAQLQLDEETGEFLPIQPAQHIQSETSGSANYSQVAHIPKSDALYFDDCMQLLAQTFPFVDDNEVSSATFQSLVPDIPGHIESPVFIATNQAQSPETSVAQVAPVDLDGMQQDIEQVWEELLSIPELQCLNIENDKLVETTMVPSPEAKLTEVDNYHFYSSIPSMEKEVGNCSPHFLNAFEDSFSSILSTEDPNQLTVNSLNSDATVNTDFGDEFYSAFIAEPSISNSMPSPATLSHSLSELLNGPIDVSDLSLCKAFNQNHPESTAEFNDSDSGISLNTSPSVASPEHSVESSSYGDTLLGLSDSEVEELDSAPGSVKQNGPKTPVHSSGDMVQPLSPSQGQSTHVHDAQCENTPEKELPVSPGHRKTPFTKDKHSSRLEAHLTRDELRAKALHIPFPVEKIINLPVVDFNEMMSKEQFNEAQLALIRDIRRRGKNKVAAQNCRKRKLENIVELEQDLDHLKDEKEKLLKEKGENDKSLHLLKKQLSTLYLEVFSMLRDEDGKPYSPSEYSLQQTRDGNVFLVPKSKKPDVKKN
Sequence of Signal transducer and activator of transcription 3 (Homo sapiens) (P40763 whole entry, looked up): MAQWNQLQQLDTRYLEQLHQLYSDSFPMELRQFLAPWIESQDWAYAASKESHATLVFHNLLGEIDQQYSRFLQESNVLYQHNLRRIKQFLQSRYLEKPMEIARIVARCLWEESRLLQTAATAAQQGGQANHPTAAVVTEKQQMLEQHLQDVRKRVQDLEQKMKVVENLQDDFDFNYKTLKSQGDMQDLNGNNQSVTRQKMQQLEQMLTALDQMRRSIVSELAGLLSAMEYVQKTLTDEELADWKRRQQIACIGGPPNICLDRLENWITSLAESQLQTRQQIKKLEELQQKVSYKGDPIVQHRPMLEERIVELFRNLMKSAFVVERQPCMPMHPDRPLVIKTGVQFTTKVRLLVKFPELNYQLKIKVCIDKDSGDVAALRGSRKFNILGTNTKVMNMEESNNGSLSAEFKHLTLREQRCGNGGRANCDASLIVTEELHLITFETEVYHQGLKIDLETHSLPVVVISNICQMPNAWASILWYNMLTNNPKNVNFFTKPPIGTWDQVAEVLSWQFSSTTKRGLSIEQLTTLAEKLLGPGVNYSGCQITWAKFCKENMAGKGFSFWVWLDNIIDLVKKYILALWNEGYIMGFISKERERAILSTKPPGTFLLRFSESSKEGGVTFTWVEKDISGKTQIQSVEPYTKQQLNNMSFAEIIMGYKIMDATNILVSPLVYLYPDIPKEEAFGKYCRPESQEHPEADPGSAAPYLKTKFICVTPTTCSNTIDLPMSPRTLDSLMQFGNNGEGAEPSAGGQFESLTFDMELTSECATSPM

Oc1ccccc1
not listed: [19] | [20]
inactive: all other assays above

NC(=O)c1nc(-c2cccc(-c3cc(F)ccc3OCC(F)(F)C(F)(F)F)c2)n[nH]1
active: [5] 5.48 µM | [19] 82.8 µM | [8] 80.5 µM | [9] 15.8 µM | [11] 78.2 µM | [16] 91.2 µM | [18] 83.2 µM
not listed: [6]
inactive: all other assays above

Cc1ccc2oc(CN(Cc3ccccc3)C(=O)Nc3c(F)cc(F)cc3F)c(-c3ccc(Cl)cc3)c2c1
active: [1] 56.4 µM | [4] 44.2 µM | [9] 44.2 µM
not listed: [20]
inactive: all other assays above

OC12N=C(c3ccccc3)SC1Cc1cc(Cl)ccc12 (centres undefined)
active: [1] 1.52 µM | [2] 12.1 µM | [3] 72.8 µM | [4] 16.1 µM | [6] 11.8 µM | [9] 40.5 µM | [10] 8.96 µM | [14] 925 nM | [15] 32.9 µM | [20] 14 µM
inactive: [5] | [7] | [8] | [11] | [12] | [13] | [16] | [17] | [18]

c1ccc2n[nH]nc2c1
not listed: [20]
inactive: all other assays above
